Source: PubChem BioAssay (NCI)
The panel holds about 83,000 compounds, 20% with a hit somewhere; the sample as a whole holds those more often.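 Negative percent growth values reflect cell death: -40 means 40% of the cells present at the start died, and -100 means all died.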 Active and inactive are the calls of the source.

What follows are compounds tested on COLO 205 colon (assay: NCI-60 one-dose screen, 48 h (100 = growth as untreated, 0 = no growth, -100 = all killed)). Details: 10 µM unless noted.
Protocol: Cells are grown in 96 well plates and exposed to the test compound for 48 hours. Compounds are tested at a single concentration, which is 10^-5 M for most compounds. The reported endpoint is percent growth (GI% or GIPRCNT), where numbers from 0 - 100% represent growth inhibition, and numbers from -100% - 0 represent cell death. For example, a value of 40 represents 60% growth inhibition. A value of 0 means no net growth occurred over the course of the experiment. A value of -40 indicates 40% of cells at the beginning of the experiment died by the end of the experiment. A value of -100 means all cells are dead at the end of the experiment.
NCI-60 Human Tumor Cell Lines Screen was performed using the standard one-dose NCI protocol, which is described in more detail at https://dtp.cancer.gov/discovery_development/nci-60/default.htm.
Compounds with GIPRCNT values below 10 were considered active. Activity score was based on GIPRCNT using the following formula: […]
Score is 0 for GIPRCNT values of 100 or above, 50 for GIPRCNT values of 0, and 100 for GIPRCNT values of -100.

SMILES | growth
O=C(Cc1ccc(/C=C/C(=O)c2ncc[nH]2)cc1)Nc1cc(C(F)(F)F)cc(C(F)(F)F)c1 | 102% (inactive)
CNC(=O)c1cc(Oc2cccc3nc(NC(=O)Nc4cc(C(F)(F)F)ccc4Cl)ccc23)ccn1 | 67.5% (inactive)
Cc1ccc2nc(-c3ccc(C(=O)NNC(=S)Nc4ccccc4)cc3)[nH]c2c1 | 119% (inactive)
Nc1[nH]c(=S)nc2oc(-c3ccccc3)c(-c3ccccc3)c12 | 121% (inactive)
O=C(Cc1ccccc1)Nc1cccc(N=Cc2ccccc2O)c1 | 111% (inactive)
CC1(C)CC2=C3C=C[C@@H]4[C@@]5(C)CCC(=O)C(C)(C)[C@@H]5CC[C@@]4(C)[C@]3(C)CC[C@@]2(C(=O)O)C[C@H]1O | 29.2% (inactive)
C=C1C(=O)O[C@H]2[C@H]1CC/C(COC(=O)NCc1ccc(Cn3c(=O)sn(-c4ccc(C#N)cc4)c3=O)cc1)=C\CC[C@@]1(C)O[C@@H]21 | 38.1% (inactive)
O=C(CC(=O)Nc1cccc(C(=O)O)c1)Nc1cccc(C(=O)O)c1 | 100% (inactive)
COc1cccc(CCNc2ncnc3c2ncn3Cc2nnc3c4ccccc4c(Cl)nn23)c1 | 90.9% (inactive)
O=P(O)(O)OCC1OC(n2cnc3c(NCc4ccco4)ncnc32)C(O)C1O (stereo not given) | 22.8% (inactive)
O=c1nc(-c2ccccc2)c2cc(-c3ccc(C(F)(F)F)nc3)ccc2[nH]1 | 105% (inactive)
CCOC(=O)c1c(C)nc2c(c1N)/C(=C/c1ccc(OC)cc1)C(=O)N2Cc1ccccc1 | 73.7% (inactive)
CC(=O)OC[C@]12CC[C@@H]([C@@H](C)c3nnc(-c4ccncc4)o3)[C@@H]1[C@H]1CC[C@@H]3[C@@]4(C)CC[C@H](OC(C)=O)C(C)(C)[C@@H]4CC[C@@]3(C)[C@]1(C)CC2 | 82.4% (inactive)
COc1cc(/C=C2\CN(S(=O)(=O)c3ccccc3)C/C(=C\c3cc(CN4CCCCC4)c(O)c(OC)c3)C2=O)cc(CN2CCCCC2)c1O | -4.52% (active)
COc1cccc(/C=C/C(=O)c2cccc(Nc3nc(Nc4ccccc4)nc(Nc4ccccc4)n3)c2)c1 | 87.5% (inactive)
O=C1/C=C/[C@@H](O)[C@@H]2C[C@@H](O)C[C@H]2/C=C/CCC[C@@H](O)CCO1 | 114% (inactive)
OCCNCCNC(Cc1ccc(Cl)cc1)c1ccccc1 (stereo not given) | 70% (inactive)
C=C(c1ccc(OC)c(/C=C/C(=O)c2ccc3c(c2)OCO3)c1)c1cc(OC)c(OC)c(OC)c1 | 5.33% (active)
Cc1cn(-c2cc(NC(=O)c3cncc(C#Cc4c(N)ncc5ccc(F)cc45)c3)cc(C(F)(F)F)c2)cn1 | 11.6% (inactive)
CCOC(=O)C1=C(C)/C(=C\c2[nH]c(C)c(C(=O)OCC)c2C)N=C1C | 85.2% (inactive)

SMILES | growth
O=C(CN1CCN(c2cc3c(cc2F)c(=O)c(C(=O)O)cn3C2CC2)CC1)N/N=C/c1ccco1 | 102% (inactive)
N#C/C(=C\C=C\c1ccc(-c2cc(Cl)ccc2Cl)o1)c1nc2ccccc2s1 | 92.9% (inactive)
COc1cc2c(c(OC)c1OC)C(=O)CC(c1cccc(NC(=O)c3ccc(C#N)cc3)c1)O2 (stereo not given) | 90.6% (inactive)
O=C(C1CCCCC1)[C@@H]1[C@]2(C(=O)NC3CCCCC32)[C@@H]2CCCN2[C@@]12C(=O)NC1CCC(Cl)CC12 (stereo not given in full) | -80.8% [100 µM] (active)
Cc1c(CN)cc(-c2ccc(Cl)cc2)n1-c1ccccc1 | 110% (inactive)
O=C(Nc1ccccc1N1CCCC1=O)c1oc2ccc(F)cc2c1-c1cnn(-c2ccccc2)c1 | 47% [50 µM] (inactive)
CC1=C(C(=O)Nc2ccccc2)C(c2ccc3c(c2)OCO3)NC(=S)N1 (stereo not given) | 117% (inactive)
C#CC#CC#CC#CC#CC#CC#CC#CCC1OC[C@H](COC(=O)O[C@@H](C(=O)O[C@H]2C[C@@]3(O)[C@@H](OC(=O)c4ccccc4)[C@@H]4[C@]5(OC(C)=O)CO[C@@H]5C[C@H](O)[C@@]4(C)C(=O)[C@H](OC(C)=O)C(=C2C)C3(C)C)[C@@H](NC(=O)c2ccccc2)c2ccccc2)O1 (stereo not given in full) | 23% (inactive)
CCCC(CC)(C(=O)Nc1ccc2nc(C)cc(N)c2c1)C(=O)Nc1ccc2nc(C)cc(N)c2c1 | 114% (inactive)
CCOC(=O)/C=C1\S/C(=N\Nc2cc(=O)[nH]c3ccccc23)N(c2ccccc2)C1=O | 106% (inactive)
O=C1/C(=C\c2cccc3nccnc23)SC(=S)N1CCc1ccc(O)cc1 | 118% (inactive)
CN(Cc1cc(Br)cc(Br)c1O)Cc1cc(Br)cc(Br)c1O | 84% (inactive)
O=C(NC1CC(F)C1)c1cc2cccnc2n1-c1ccc(Cl)c(Cl)c1 (stereo not given) | 109% (inactive)
C#CCNC(=O)[C@]1(C)CCC[C@@]2(C)[C@H]1CC=C1C=C(C(C)C)CC[C@@H]12 | 115% (inactive)
CC(=O)/C(=C/c1ccc([N+](=O)[O-])cc1)C(=O)c1ccccc1 | 90% (inactive)
O=C(O)c1cn(C2CC2)c2cc(N3CCN(C(=O)Nc4nc(-c5ccc(Br)cc5)cs4)CC3)c(F)cc2c1=O | 24.2% (inactive)
NS(=O)(=O)c1ccc(NC(=O)/C(=C\c2ccc(Cl)cc2Cl)NC(=O)c2ccccc2)cc1 | 110% (inactive)
COC(=O)c1ccc(NC(=O)Nc2ccc(C(=O)OC)cc2)cc1 | 104% (inactive)
O=C1/C(=C/c2ccccn2)NC(=S)N1c1ccccc1Cl | 66.4% (inactive)
C=CCC(CCCC)(C(=O)OCC)C(=O)OCC | 111% (inactive)
